The source of these data is PubChem BioAssay (NCI).

Among the test systems are HCT-15 colon; HT29 colon; SNB-75 CNS; SNB-19 CNS; U251 CNS; PC-3 prostate; SK-MEL-5 melanoma; UACC-62 melanoma; LOX IMVI melanoma; SK-MEL-2 melanoma; EKVX NSCLC; SN12C renal; UO-31 renal; TK-10 renal; ACHN renal; CAKI-1 renal; A498 renal; CCRF-CEM leukemia; MOLT-4 leukemia; SK-MEL-28 melanoma.
Test in all cases: NCI-60 one-dose screen, 48 h (100 = growth as untreated, 0 = no growth, -100 = all killed)
Holding throughout (details): 10 µM unless noted

Compounds without any hit were thinned out: in the full panel of roughly 83,000, 20% have a hit.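 Negative percent growth values reflect cell death: -40 means 40% of the cells present at the start died, and -100 means all died.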 Values without a mark were called inactive. The source made the active and inactive calls. The calls were made as follows: active = growth percent below 10; inactive = the rest.

Consider `Cc1ccc(S(=O)(=O)OCC#CCOS(=O)(=O)c2ccc(C)cc2)cc1`, for which the growth in the experiment with HCT-15 colon was 72.3%; in the experiment on HT29 colon it was 50.3%; in the experiment on SNB-75 CNS, 5% (active); with SNB-19 CNS, 70.1%; in the experiment on U251 CNS, 22.6%; with PC-3 prostate it was 70.4%. Besides, the growth is 59.4% in the experiment with SK-MEL-5 melanoma; 42.4% in the experiment with UACC-62 melanoma; -35.8% (active) in the experiment on LOX IMVI melanoma; 66.4% in the experiment with SK-MEL-2 melanoma; 60.9% in the experiment on EKVX NSCLC; 64.1% in the experiment with SN12C renal. Besides, the growth is -87.1% (active) in the experiment on UO-31 renal; 101% with TK-10 renal; 49.5% in the experiment with ACHN renal; -82.9% (active) with CAKI-1 renal; 85.9% with A498 renal; 7.43% (active) with CCRF-CEM leukemia. Moreover, in the experiment with MOLT-4 leukemia, the growth was 46.3%.

As to `COC(=O)c1c2c(c(C)[n+]([O-])c1C)C(=O)C(NCc1ccccc1)=CC2=O`, the growth was 5.71% (active) in the experiment with HCT-15 colon; 12.7% in the experiment with HT29 colon; 125% with SNB-75 CNS; 7.59% (active) in the experiment with SNB-19 CNS; 1.71% (active) in the experiment on U251 CNS; 8.92% (active) in the experiment on PC-3 prostate. In addition, the growth was -84.9% (active) with SK-MEL-5 melanoma; -16.6% (active) in the experiment on UACC-62 melanoma; 8.65% (active) in the experiment with LOX IMVI melanoma; 61.3% in the experiment on SK-MEL-28 melanoma; 23.6% in the experiment on SK-MEL-2 melanoma; 2.86% (active) in the experiment with SN12C renal. In addition, the growth is 42.1% in the experiment with UO-31 renal; 35.4% in the experiment with ACHN renal; 22.3% in the experiment on CAKI-1 renal; 98.6% in the experiment with A498 renal; 21.9% in the experiment on CCRF-CEM leukemia; 16.4% in the experiment on MOLT-4 leukemia.

For `O=C(C1=Cc2cc3ccccc3n2Cc2cnnn21)c1ccc(F)cc1`, the growth in the experiment on HCT-15 colon was 95.8%; with HT29 colon it was 112%; in the experiment on SNB-75 CNS, 86.2%; with SNB-19 CNS it was 94.1%; in the experiment on U251 CNS, 98.2%; in the experiment with PC-3 prostate it was 92.3%. The growth with SK-MEL-5 melanoma was 96%; in the experiment with UACC-62 melanoma, 90.9%; in the experiment with LOX IMVI melanoma, 98.8%; in the experiment with SK-MEL-28 melanoma, 105%; in the experiment on SK-MEL-2 melanoma, 103%; in the experiment on SN12C renal, 97.6%. Also, the growth with UO-31 renal was 88.6%; with TK-10 renal, 107%; in the experiment with ACHN renal it was 103%; in the experiment with CAKI-1 renal, 90.9%; in the experiment on A498 renal it was 79.9%; with MOLT-4 leukemia it was 89%.

Take `N#Cc1c(-c2ccccc2)cc(-c2ccccc2)n(CCCCC(=O)NO)c1=O`: the growth with HCT-15 colon is 13.8%; in the experiment on HT29 colon, 19.1%; with SNB-75 CNS it was -8.42% (active); with SNB-19 CNS, 43.3%; in the experiment on U251 CNS, 29.1%; in the experiment on PC-3 prostate it was 32.9%. In addition, the growth in the experiment on SK-MEL-5 melanoma was -53% (active); in the experiment with UACC-62 melanoma it was 2.89% (active); with LOX IMVI melanoma, -54.9% (active); with SK-MEL-2 melanoma, 40.6%; in the experiment on EKVX NSCLC, 30.6%; in the experiment with SN12C renal, 23.2%. Besides, the growth in the experiment with UO-31 renal is -51.6% (active); in the experiment on TK-10 renal, 28.4%; in the experiment with ACHN renal, 2.83% (active); in the experiment on CAKI-1 renal, 1% (active); in the experiment with A498 renal, 13.2%; in the experiment on CCRF-CEM leukemia, 11.9%. In the experiment on MOLT-4 leukemia, the growth was 11.4%.

As for `CC(C)Cc1nc(Nc2ccccc2)[nH]c(=O)c1C#N`, the growth with HCT-15 colon was 60.5%; in the experiment with HT29 colon, 51.7%; in the experiment on SNB-75 CNS it was 62.4%; with SNB-19 CNS, 54.8%; in the experiment with U251 CNS, 55.8%; with PC-3 prostate it was 38%. For the same compound, the growth in the experiment with SK-MEL-5 melanoma was 48.7%; in the experiment with UACC-62 melanoma, 19.5%; in the experiment on LOX IMVI melanoma, 48.7%; with SK-MEL-28 melanoma, 55.9%; in the experiment with SK-MEL-2 melanoma, 40.5%; with UO-31 renal it was 14%. The growth in the experiment with TK-10 renal was 82%; in the experiment with ACHN renal, 57.5%; with CAKI-1 renal, 50.9%; in the experiment with A498 renal, 19.4%; in the experiment on CCRF-CEM leukemia it was 60.2%; with MOLT-4 leukemia it was 61.6%.

As to `c1ccc(-c2ccc3c(c2)C2(CCNCC2)CN3)cc1`, the growth was 99.6% with HCT-15 colon; 96.5% in the experiment with HT29 colon; 73.8% in the experiment on SNB-75 CNS; 101% with SNB-19 CNS; 102% with U251 CNS; 86.9% in the experiment with PC-3 prostate. The growth in the experiment with SK-MEL-5 melanoma was 99.1%; in the experiment with UACC-62 melanoma, 84.6%; in the experiment on LOX IMVI melanoma it was 89.9%; in the experiment on SK-MEL-2 melanoma it was 93.4%; in the experiment on EKVX NSCLC, 75.9%; with SN12C renal it was 98.7%. For the same compound, the growth in the experiment on UO-31 renal is 66.1%; in the experiment with TK-10 renal, 125%; with ACHN renal, 93%; with CAKI-1 renal it was 93%; in the experiment on A498 renal, 104%; with CCRF-CEM leukemia it was 112%. Also, the growth in the experiment on MOLT-4 leukemia is 85.7%.

Turning to `O=C1OCC2=C1C(c1ccccc1)c1cc3c(cc1N2CCO)OCCO3` (stereo not drawn), the growth is 7.18% (active) with HCT-15 colon; -35.9% (active) in the experiment on HT29 colon; -11.2% (active) with SNB-75 CNS; 12.8% in the experiment with SNB-19 CNS; 7.86% (active) in the experiment on U251 CNS; 17.3% in the experiment with PC-3 prostate. Further, the growth with SK-MEL-5 melanoma was 4.37% (active); in the experiment on UACC-62 melanoma, 14.5%; in the experiment with LOX IMVI melanoma, 34.6%; in the experiment with SK-MEL-2 melanoma, 57.3%; with EKVX NSCLC, 48.4%; with UO-31 renal it was 68.4%. Also, the growth is 63.5% in the experiment with TK-10 renal; 36.7% in the experiment on ACHN renal; 51% in the experiment with CAKI-1 renal; -21.2% (active) in the experiment on A498 renal; 10.5% in the experiment on CCRF-CEM leukemia; 21.4% with MOLT-4 leukemia.

Regarding `O=C1CCCCN1c1ccc(C2=NCCCN2)cc1`, the growth in the experiment with HCT-15 colon was 101%; in the experiment on HT29 colon it was 87.6%; in the experiment with SNB-75 CNS, 55%; in the experiment on SNB-19 CNS it was 89.2%; in the experiment on U251 CNS it was 79.3%; with PC-3 prostate it was 79.9%. The growth was 97.5% with SK-MEL-5 melanoma; 90.3% with UACC-62 melanoma; 87.7% in the experiment on LOX IMVI melanoma; 111% in the experiment with SK-MEL-2 melanoma; 97.8% in the experiment on EKVX NSCLC; 92.9% in the experiment with SN12C renal. In addition, the growth is 79.1% in the experiment with UO-31 renal; 98.8% in the experiment on TK-10 renal; 95.7% with ACHN renal; 100% with CAKI-1 renal; 93.7% with A498 renal; 116% in the experiment with CCRF-CEM leukemia. Moreover, the growth in the experiment with MOLT-4 leukemia was 80%.
